Screens from PubChem BioAssay.
Most compounds without a hit are left out; they make up all but 21% or so of the library.
Shiga inhibitor = A qHTS for Small Molecule Inhibitors of Shiga Toxin | actives 9.2% (n = 290,000) | inhibition, % at 38.7 µM | AID 2315, 2010 | Vero cells, Shiga toxin protein synthesis inhibition reporter; in the data active = inhibition mostly above about 28%, no sharp cut-off; inactive = mostly below about 43%
CHX counter = Cycloheximide Counterscreen for Small Molecule Inhibitors of Shiga Toxin. actives 12% (n = 300,000). max response, %. cell reporter, cycloheximide protein synthesis inhibition counterscreen; in the data active = max response mostly above about 13%, no sharp cut-off; inactive = mostly below about 14%; also: read at 38.3 µM for the half of the compounds with a filed dose
Pf growth 48h = Primary qHTS for delayed death inhibitors of the malarial parasite plastid, 48 hour incubation; actives 5.9% (n = 310,000); P. falciparum luciferase growth in erythrocytes, 48 h; Potency, µM (titrated, usually from 28.7 µM), actives largely listed as inhibitors
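Parasite viability was followed by luminescence of a genomically integrated firefly luciferase. Cultures held 0.1% parasitemia at 2% hematocrit (final), incubated under 5% CO2 at 37 C.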
NS1 inh = qHTS Assay for Inhibitors of Influenza NS1 Protein Function; AID 2326, 2010; actives 0.4% (n = 270,000); Potency, µM (highest dose often 46.1 µM); calls by dose curve; also: actives are rising curves; nearly all actives have a fitted effect of over 50% in size
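OD600 was taken as the measure of yeast growth restored by compound in an NS1-expressing S. cerevisiae strain. Cells had been washed out of glucose medium and diluted 1:100 into galactose -URA medium, pH 6.0.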
Pf growth 96h = Primary qHTS for delayed death inhibitors of the malarial parasite plastid, 96 hour incubation. P. falciparum luciferase reporter growth, 96 h. Potency, µM (titrated, usually from 28.7 µM), hits mostly inhibitors. actives 6.9% (n = 320,000). AID 504834, 2011
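P. falciparum expressing integrated firefly luciferase, in erythrocytes at 2% hematocrit, 0.05% parasitemia, incubated with compounds 96 h at 37 C, 5% CO2. Growth inhibition read as loss of luminescence; two-generation exposure targets delayed-death apicoplast inhibitors.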
Hits are given with their value; 0 = inactive; ? = inconclusive; - = no result given; + = active, no number; [ ] = remark or other dose. Unless noted, calls follow the shape of the dose curve; as a rule, active = well fitted inhibition curve with a large enough effect; inconclusive = small, poorly fitted or top-dose-only effect, or another doubt; inactive = no such curve, though single readings can be large or run the other way.

SMILES | Shiga inhibitor | CHX counter | Pf growth 48h | NS1 inh | Pf growth 96h
CCCCn1c(-c2cccnc2)nc2cc3[nH]c(=O)c(C(C)C)nc3cc21 | 0 | 0 | ? | 0 | 10.4µM
CN(CC(=O)Nc1ccc(Cl)c(C(F)(F)F)c1)C(=O)C1CCCO1 (stereo unspecified) | - | - | 0 | - | 0
COC(=O)C1CCN(C(=O)c2cc3c(=O)n4cccc(C)c4nc3n2Cc2ccccc2)CC1 | 0 | 0 | 5.86µM | 0 | 4.15µM
COc1ccc(-n2c(C)cc(C3=NNC(=NC4CC4)SC3)c2C)cc1 | 85 | 40 | ? | - | 0
Nc1ccc(C(=O)OCC(=O)Nc2cc([N+](=O)[O-])ccc2F)cc1 | 0 | 12 | 0 | 0 | 0
CCCCCCCNC(=O)C1(CC2CC(c3ccccc3)=NO2)CCN(C(=O)c2ccccc2)CC1 (stereo unspecified) | - | - | 11.7µM | - | 9.28µM
CCOC(=O)c1c(NC(=O)CN2C(=O)NC3(CCC(C)CC3)C2=O)sc(C)c1-c1ccc(C)cc1 (stereo unspecified) | 0 | 0 | 0 | ? | 0
CSC(=S)N/N=C(\C)c1ccc(Br)cc1 | 45 | 29 | ? | 0 | 0
CCOc1cccc(/C=N/NC(=O)c2ccc3c(c2)OCCO3)c1O | 82 | 29 | ? | 0 | ?
Cc1cc2c(Nc3ccc(C(=O)O)cc3)ncnc2s1 | 0 | 0 | 0 | 0 | 0
C[C@@H](NC(=O)[C@@H]1Cc2ccccc2CN1)C(=O)Nc1ccc2c(c1)OCCO2 | 67 | 27 | 0 | 0 | 0
CCOc1ccc(NC(=O)CN2C(=O)NC(C)(c3ccc(OC(F)F)cc3)C2=O)cc1 (stereo unspecified) | 0 | 0 | 1.04µM | 0 | ?
COC(=O)[C@H]1C[C@@H]1[C@H](NC(=O)c1cc(C)on1)c1ccccc1 | 0 | 0 | 0 | 0 | ?
CC(=O)Nc1ccc(S(=O)(=O)Nc2nnc(CC(C)(C)C)s2)cc1 | 76 | 22 | 0 | 0 | ?
COc1ccc(C(=S)N2CCOCC2)cc1OC(=O)c1cc(OC)c(OC)c(OC)c1 | 0 | 0 | 0 | 0 | 0
COc1ccc(Cl)cc1NC(=O)CN1CCC(n2nnc3cc(F)ccc32)CC1 | 0 | 0 | 0 | 0 | ?
Cc1nnsc1Sc1ccccc1 | 0 | 0 | 0 | 0 | 0
CC(CCc1ccc(O)cc1)NCc1ccc(Br)cc1 (stereo unspecified) | - | 0 | ? | 0 | 0
CCOC(=O)[C@H]1[C@H]2COc3ccc(Br)cc3[C@@H]2N2C(=O)c3cc(F)c(F)cc3NC(=O)[C@@]12C | - | - | 16.5µM | - | ?
Cc1ccnc(NC(NC(=O)C(C)C)(C(F)(F)F)C(F)(F)F)c1 | 0 | 0 | 0 | 0 | 0
Cc1ccc2c(Cl)c(C(=O)N/N=C/c3cccn3C)sc2c1 | 0 | 0 | 0 | 0 | ?
CN(C)Cc1cn(CCC(=O)O)c2ccccc12 | - | - | - | 0 | -
Cc1ccc(S(=O)(=O)CCC(=O)NCCC2=CCCCC2)cc1 | - | - | 0 | - | 0
O=C(Nc1ccc2c(c1)OCO2)c1cnccn1 | 88 | 21 | 0 | - | 0
O=C(NCC1CCCO1)c1cc2c(s1)CCC2 (stereo unspecified) | 89 | 52 | 0 | - | 0
SMILES | Shiga inhibitor | CHX counter | Pf growth 48h | NS1 inh | Pf growth 96h
COC(=O)CC1C(=O)NCCN1C(=O)c1ccc2oc(C(C)C)nc2c1 (stereo unspecified) | 0 | 0 | 0 | 0 | 15µM
C/C(=N/Nc1ccc([N+](=O)[O-])cc1)c1ccc(C)cc1C | 94 | 42 | 0 | - | 0
CN1C(=O)N(C)C2(c3ccccc3)NC(=O)NC12c1ccccc1 (stereo unspecified) | 0 | 0 | 0 | 0 | ?
COc1cccc(OC)c1C(=O)NC(=S)Nc1ccc2oc(=O)ccc2c1 | 0 | 0 | 3.29µM | 0 | 1.85µM
COc1ccc(-c2[nH]ncc2/C=C(/C#N)C(=O)NC2CCCCCC2)cc1 | 0 | 0 | ? | 0 | ?
Cc1cccc2c(SCC(=O)NCC3CCCO3)nc(-c3ccc(F)cc3)nc12 (stereo unspecified) | 0 | 0 | 0 | 0 | 0
O=[N+]([O-])c1ccc(Nc2nc3ccccc3s2)cc1 | - | - | - | 0 | -
CCOC(=O)c1cn(CC)c2cc3c(cc2c1=O)OCO3 | - | - | 0 | - | ?
Cc1ccccc1CCN(C(=O)Cn1nnc2ccccc21)C(C(=O)NC(C)(C)C)c1ccsc1 (stereo unspecified) | 0 | 0 | ? | 0 | 1.17µM
COc1ccc(C(=O)/C=C/N(C)C)cc1 | 0 | 20 | 0 | 0 | 0
Cc1cccn2c(CNC3CCCc4ccccc43)c(C(=O)N3CCCCC3)nc12 (stereo unspecified) | 0 | 0 | ? | 0 | 0
c1ccc(-c2noc(-c3cccc4ccccc34)n2)cc1 | 50 | 54 | 0 | 0 | 0
Cc1cc(C(=O)N(Cc2nnc(-c3ccc(Cl)cc3)o2)C(C)C)c2ccccc2n1 | - | - | 12µM | - | 10µM
